Data as given in PubChem BioAssay (NCI).
The panel holds about 83,000 compounds, 20% with a hit somewhere; the sample as a whole holds those more often.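 96-well plates, one dose, 48 hours. Percent growth reported; active if below 10.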 Values without a mark were called inactive. Activity calls are given as the source filed them.

Each compound was assayed on SK-MEL-2 melanoma (assay: NCI-60 one-dose screen, 48 h (100 = growth as untreated, 0 = no growth, -100 = all killed)). Details: 10 µM unless noted.
`c1cc2[nH]ncc2cc1-c1nc2ccc3[nH]ncc3c2c2c1CCC2` gave a growth of 19%.
For `O=C(Nc1cccc(-n2cc(-c3ccncc3)c(-c3ccc(Cl)c(O)c3)n2)c1)Nc1ccc(Cl)c(Cl)c1`, the growth was -25.4% (active).
With `Fc1ccc(Nc2nc(NCCNc3ccnc4cc(Cl)ccc34)nc(N3CCOCC3)n2)cc1` the growth was 50.7%.
In the case of `COc1ccc(-c2nc3sc(-c4cc(OC)c(OC)c(OC)c4)nn3c2/C=C2/C(=O)Nc3ccc(F)cc32)cc1`, the growth was -10.8% (active).
`CSc1nc2c(c(=O)[nH]1)C(c1ccc(C)cc1)C=C(C(=O)O)N2` (stereo not drawn) gave a growth of 120%.

These compounds were tested on EKVX NSCLC in the same assay as above. Details: 10 µM unless noted.
`COC(=O)c1cccc2c1N(C)c1c(cccc1C(=O)OC)CC2` was tested, and the growth was 112%.
`COc1ccc(/C=C2\N=C(c3ccccc3)N(C(=O)c3ccccc3O)NC2=O)cc1` gave a growth of 88.3%.
With `O=C(Oc1ccccc1[N+](=O)[O-])C1CCCN1C(=O)OCc1ccccc1` (stereo not drawn) the growth was 96.7%.
For `COc1ccc(CCNC2=CC(=O)CCC2)cc1OC`, the growth was 110%.
Work on `O=C(Nc1ccncc1)C(=O)c1cn(S(=O)(=O)c2ccc(Cl)cc2)c2ccccc12` yielded a growth of 53.5%.
With `O=C(Nc1ccncc1)C(=O)c1cn(S(=O)(=O)c2ccccc2F)c2ccccc12` the growth was 49.2%.
`O=C(c1ccccc1)C1OC1c1ccc([N+](=O)[O-])cc1` (stereo not drawn) showed a growth of 89.2%.
Work on `Cc1ccc(Cc2c(C=O)nc(N)[nH]c2=O)c2ccccc12` yielded a growth of 101%.
With `CCN(CC)CCOC(=O)C(c1ccccc1)(c1ccccc1)C(C)C` the growth was 81.6%.
Work on `COc1ccc(C(=O)N2NC(=O)/C(=C/c3cn(-c4ccccc4)nc3-c3ccccc3)N=C2c2ccccc2)cc1` yielded a growth of 96.1%.
For `CC(C)(C)OC(=O)NC(CSCc1ccccc1)C(=O)ON1C(=O)CCC1=O` (stereo not drawn), the growth was 113%.
Work on `COc1ccc(C2=C(c3cc(OC)c(OC)c(OC)c3)C(=O)CC2)cc1` yielded a growth of 40%.
`COc1ccc(C(=O)N2NC(=O)/C(=C/c3ccccc3F)N=C2c2ccccc2)cc1` was tested, and the growth was 103%.
In the case of `C/C(=C\c1ccc(OCC(=O)O)c(Cl)c1Cl)[N+](=O)[O-]`, the growth was 102%.
`COc1ccc(-c2cc3c(OC)c(OC)c(OC)cc3oc2=O)cc1` showed a growth of 64.3%.
`COc1ccc(Nc2ncccc2C(=O)NCc2cn(Cc3cccc(Oc4ccccc4)c3)nn2)c(OC)c1` gave a growth of 46.5%.
Work on `CC(=O)Nc1scc[n+]1Cc1ccccc1` yielded a growth of 103%.
`COc1cc2c(c(OC)c1OC)-c1ccc(N)c(=O)cc1[C@@H](NC(C)=O)CC2` showed a growth of 51.4%.
`O=C([O][Sn]([O]C(=O)c1ccccn1)([c]1ccccc1)[c]1ccccc1)c1ccccn1` gave a growth of 92.2%.
`COC(OC)c1ccccc1` gave a growth of 103%.
For `Cc1ccc(S(=O)(=O)n2cc(C(=O)C(=O)Nc3ccncc3)c3ccccc32)cc1`, the growth was 55.8%.
For `COc1ccc(Nc2ncccc2C(=O)NCc2cn(Cc3cccc(Oc4ccccc4)c3)nn2)cc1`, the growth was 40.1%.
With `CC1=C(C#N)C(=O)NC(C)C1` (stereo not drawn) the growth was 105%.
Work on `Cc1cc(C2=NNC(=O)Cc3cc4c(cc32)OCCO4)cc(C)c1N` yielded a growth of 59.6%.
`CCOC(=O)C1=C(C)NC(C)=C(C(=O)OCC)C1(C)C` was tested, and the growth was 108%.
Compound `O=C(Nc1ccncc1)C(=O)c1cn(S(=O)(=O)c2ccc(Br)cc2)c2ccccc12` has a growth of 44.5%.
`CC1CCC(C)N(C)C1` (stereo not drawn) gave a growth of 112%.
Work on `CCC(C)/C(=C\C#N)NCCCN/C(=C/C#N)C(C)CC` (stereo not drawn) yielded a growth of 101%.
For `CC1(c2ccc(Cl)cc2)OC(=O)CC(=O)O1`, the growth was 98.4%.
For `CCN(CC)CCOc1ccc(Cl)c(C)c1`, the growth was 111%.
With `Nc1cccc(Cl)c1N` the growth was 92%.
With `O=[N+]([O-])c1cc(Cl)c2[nH]c3c(Cl)cc([N+](=O)[O-])cc3c2c1` the growth was -10.2% (active).
Work on `COc1cc(/C=C/C(=O)/C=C/c2cc(OC)c3c(c2)OCO3)cc2c1OCO2` yielded a growth of 95.9%.
`Oc1ccccc1/C=N/NC(=S)NC1CC2C=CC1C2` (stereo not drawn) was tested, and the growth was 95.3%.

These compounds were tested on SN12C renal in the same assay as above. Details: 10 µM unless noted.
Compound `COC(=O)c1cccc2c1N(C)c1c(cccc1C(=O)OC)CC2` has a growth of 107%.
Work on `COc1ccc(/C=C2\N=C(c3ccccc3)N(C(=O)c3ccccc3O)NC2=O)cc1` yielded a growth of 86.6%.
With `c1cc2[nH]ncc2cc1-c1nc2ccc3[nH]ncc3c2c2c1CCC2` the growth was 63.9%.
For `O=C(Oc1ccccc1[N+](=O)[O-])C1CCCN1C(=O)OCc1ccccc1` (stereo not drawn), the growth was 98.7%.
Work on `COc1ccc(CCNC2=CC(=O)CCC2)cc1OC` yielded a growth of 102%.
`O=C(Nc1ccncc1)C(=O)c1cn(S(=O)(=O)c2ccc(Cl)cc2)c2ccccc12` gave a growth of 34%.
With `O=C(Nc1cccc(-n2cc(-c3ccncc3)c(-c3ccc(Cl)c(O)c3)n2)c1)Nc1ccc(Cl)c(Cl)c1` the growth was 18%.
For `O=C(Nc1ccncc1)C(=O)c1cn(S(=O)(=O)c2ccccc2F)c2ccccc12`, the growth was 33.8%.
For `O=C(c1ccccc1)C1OC1c1ccc([N+](=O)[O-])cc1` (stereo not drawn), the growth was 76.7%.
Compound `Cc1ccc(Cc2c(C=O)nc(N)[nH]c2=O)c2ccccc12` has a growth of 96.9%.
With `CCN(CC)CCOC(=O)C(c1ccccc1)(c1ccccc1)C(C)C` the growth was 88.1%.
For `COc1ccc(C(=O)N2NC(=O)/C(=C/c3cn(-c4ccccc4)nc3-c3ccccc3)N=C2c2ccccc2)cc1`, the growth was 95%.
Compound `CC(C)(C)OC(=O)NC(CSCc1ccccc1)C(=O)ON1C(=O)CCC1=O` (stereo not drawn) has a growth of 107%.
`COc1ccc(C2=C(c3cc(OC)c(OC)c(OC)c3)C(=O)CC2)cc1` was tested, and the growth was 26.4%.
`COc1ccc(C(=O)N2NC(=O)/C(=C/c3ccccc3F)N=C2c2ccccc2)cc1` gave a growth of 99%.
In the case of `C/C(=C\c1ccc(OCC(=O)O)c(Cl)c1Cl)[N+](=O)[O-]`, the growth was 106%.
With `COc1ccc(-c2cc3c(OC)c(OC)c(OC)cc3oc2=O)cc1` the growth was 56.4%.
Compound `COc1ccc(Nc2ncccc2C(=O)NCc2cn(Cc3cccc(Oc4ccccc4)c3)nn2)c(OC)c1` has a growth of 33.7%.
Compound `CC(=O)Nc1scc[n+]1Cc1ccccc1` has a growth of 111%.
For `COc1cc2c(c(OC)c1OC)-c1ccc(N)c(=O)cc1[C@@H](NC(C)=O)CC2`, the growth was 27.6%.
`O=C([O][Sn]([O]C(=O)c1ccccn1)([c]1ccccc1)[c]1ccccc1)c1ccccn1` gave a growth of 91.3%.
`COC(OC)c1ccccc1` gave a growth of 102%.
`Fc1ccc(Nc2nc(NCCNc3ccnc4cc(Cl)ccc34)nc(N3CCOCC3)n2)cc1` gave a growth of 63.8%.
With `COc1ccc(-c2nc3sc(-c4cc(OC)c(OC)c(OC)c4)nn3c2/C=C2/C(=O)Nc3ccc(F)cc32)cc1` the growth was -29.2% (active).
Compound `Cc1ccc(S(=O)(=O)n2cc(C(=O)C(=O)Nc3ccncc3)c3ccccc32)cc1` has a growth of 39.8%.
`COc1ccc(Nc2ncccc2C(=O)NCc2cn(Cc3cccc(Oc4ccccc4)c3)nn2)cc1` showed a growth of 47.5%.
For `CC1=C(C#N)C(=O)NC(C)C1` (stereo not drawn), the growth was 99.9%.
For `Cc1cc(C2=NNC(=O)Cc3cc4c(cc32)OCCO4)cc(C)c1N`, the growth was 43.6%.
`CCOC(=O)C1=C(C)NC(C)=C(C(=O)OCC)C1(C)C` was tested, and the growth was 97%.
Compound `O=C(Nc1ccncc1)C(=O)c1cn(S(=O)(=O)c2ccc(Br)cc2)c2ccccc12` has a growth of 46.3%.
With `CC1CCC(C)N(C)C1` (stereo not drawn) the growth was 92.8%.
With `CCC(C)/C(=C\C#N)NCCCN/C(=C/C#N)C(C)CC` (stereo not drawn) the growth was 99.7%.
`CC1(c2ccc(Cl)cc2)OC(=O)CC(=O)O1` was tested, and the growth was 102%.
For `CCN(CC)CCOc1ccc(Cl)c(C)c1`, the growth was 108%.
`Nc1cccc(Cl)c1N` gave a growth of 112%.
With `O=[N+]([O-])c1cc(Cl)c2[nH]c3c(Cl)cc([N+](=O)[O-])cc3c2c1` the growth was 2.7% (active).
With `CSc1nc2c(c(=O)[nH]1)C(c1ccc(C)cc1)C=C(C(=O)O)N2` (stereo not drawn) the growth was 120%.
Work on `COc1cc(/C=C/C(=O)/C=C/c2cc(OC)c3c(c2)OCO3)cc2c1OCO2` yielded a growth of 85.4%.
`Oc1ccccc1/C=N/NC(=S)NC1CC2C=CC1C2` (stereo not drawn) showed a growth of 92.8%.
